Results on eleven compounds are retold here after PubChem BioAssay (EPA / NIEHS).

Active and inactive are the calls of the source. Rule for the calls: active = hit-call score of the fitted dose curve at least 0.9, where 1 is the maximum; inactive = score below 0.9.

Read-out in test [1]: Interleukin-8 (IL8), CXCL8 (gene 3576)
Kind of test: BSK_CASM3C_IL8: BioMAP Diversity Plus: CASM3C Assay for Interleukin-8 (IL8) Biomarker Activity (AID 2283042).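 Note: IL-8 protein level quantified by ELISA.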 The conditions noted are these: primary human coronary artery smooth muscle cells; actives raise or lower the signal.

Read-out in test [2]: Human Leukocyte Antigen - DR isotype (HLADR), HLA-DRA (gene 3122)
The test is described as follows: BSK_CASM3C_HLADR: BioMAP Diversity Plus: CASM3C Assay for Human Leukocyte Antigen - DR isotype (HLADR) Biomarker Activity (AID 2283043).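 Note: cell-surface HLA-DR protein level quantified by ELISA.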 The conditions noted are these: primary human coronary artery smooth muscle cells; actives raise or lower the signal.

Read-out in test [3]: Macrophage colony-stimulating factor (MCSF), CSF1 (gene 1435)
Kind of test: BSK_CASM3C_MCSF: BioMAP Diversity Plus: CASM3C Assay for Macrophage colony-stimulating factor (MCSF) Biomarker Activity (AID 2283044).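 Note: M-CSF protein amount quantified by ELISA after 24 h exposure.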 To be noted: primary human coronary artery smooth muscle cells; actives raise or lower the signal.

Read-out in test [4]: Low-density lipoprotein receptor (LDLR), LDLR (gene 3949)
Kind of test: BSK_CASM3C_LDLR: BioMAP Diversity Plus: CASM3C Assay for Low-density lipoprotein receptor (LDLR) Biomarker Activity (AID 2283045).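 Note: LDLR protein level on the cell surface quantified by ELISA.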 The conditions noted are these: primary human coronary artery smooth muscle cells; actives raise or lower the signal.

Read-out in test [5]: Monocyte Chemoattractant Protein-1 (MCP1), CCL2 (gene 6347)
The test is described as follows: BSK_CASM3C_MCP1: BioMAP Diversity Plus: CASM3C Assay for Monocyte Chemoattractant Protein-1 (MCP1) Biomarker Activity (AID 2283046).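 Note: MCP-1 level quantified by ELISA 24 h after dosing.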 To be noted: primary human coronary artery smooth muscle cells; actives raise or lower the signal.

A short description of test [6]: BSK_CASM3C_Proliferation: Cell Proliferation Assessment in the BioMAP Diversity Plus: CASM3C Assay (AID 2283047).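 Note: sulforhodamine B total protein stain as relative cell number at 560 nm; sub-confluent cells exposed 48 h before staining; fitted both ways against DMSO so gain or loss of cell number.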 The conditions noted are these: primary human coronary artery smooth muscle cells.
Read-out in test [7]: Monokine induced gamma interferon (MIG), CXCL9 (gene 4283)
Kind of test: BSK_CASM3C_MIG: BioMAP Diversity Plus: CASM3C Assay for Monokine induced gamma interferon (MIG) Biomarker Activity (AID 2283048).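 Note: MIG protein level measured by ELISA.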 To be noted: primary human coronary artery smooth muscle cells; actives raise or lower the signal.

Read-out in test [8]: serum amyloid A (SAA), SAA1 (gene 6288)
Kind of test: BSK_CASM3C_SAA: BioMAP Diversity Plus: CASM3C Assay for serum amyloid A (SAA) Biomarker Activity (AID 2283049).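 Note: SAA protein level quantified by ELISA.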 To be noted: primary human coronary artery smooth muscle cells; actives raise or lower the signal.

Test [9] can be described thus: BSK_CASM3C_SRB: Viability Assessment in the BioMAP Diversity Plus: CASM3C Assay (AID 2283050).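 Note: total protein by SRB staining as cytotoxicity measure in parallel cultures; cells exposed to compound for 24 h.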 The conditions noted are these: primary human coronary artery smooth muscle cells.
Read-out in test [10]: Thrombomodulin, THBD (gene 7056)
The test is described as follows: BSK_CASM3C_Thrombomodulin: BioMAP Diversity Plus: CASM3C Assay for Thrombomodulin Biomarker Activity (AID 2283051).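 Note: thrombomodulin protein level measured by ELISA 24 h after dosing.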 To be noted: primary human coronary artery smooth muscle cells; actives raise or lower the signal.

Read-out in test [11]: Tissue Factor, F3 (gene 2152)
Kind of test: BSK_CASM3C_TissueFactor: BioMAP Diversity Plus: CASM3C Assay for Tissue Factor Biomarker Activity (AID 2283052).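 Note: cell surface tissue factor protein level read by ELISA.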 The conditions noted are these: primary human coronary artery smooth muscle cells; actives raise or lower the signal.

Read-out in test [12]: Interferon-gamma inducible Protein 10 (IP10), CXCL10 (gene 3627)
Kind of test: BSK_hDFCGF_IP10: BioMAP Diversity Plus: hDFCGF Assay for Interferon-gamma inducible Protein 10 (IP10) Biomarker Activity (AID 2283053). The conditions noted are these: primary human foreskin fibroblasts; actives raise or lower the signal. In a few lines:
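IP-10 levels, quantified by ELISA, are taken from human foreskin fibroblast cultures 24 h after chemical treatment, with DMSO serving as negative control and baseline for bidirectional analysis.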

Read-out in test [13]: Urokinase-type plasminogen activator receptor (uPAR), PLAUR (gene 5329)
Kind of test: BSK_CASM3C_uPAR: BioMAP Diversity Plus: CASM3C Assay for Urokinase-type plasminogen activator receptor (uPAR) Biomarker Activity (AID 2283054).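 Note: cell-surface uPAR protein level quantified by ELISA.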 The conditions noted are these: primary human coronary artery smooth muscle cells; actives raise or lower the signal.

Read-out in test [14]: Vascular cell adhesion molecule 1 (VCAM1), VCAM1 (gene 7412)
The test is described as follows: BSK_CASM3C_VCAM1: BioMAP Diversity Plus: CASM3C Assay for Vascular cell adhesion molecule 1 (VCAM1) Biomarker Activity (AID 2283055).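 Note: VCAM-1 protein level quantified by ELISA on the cells.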 The conditions noted are these: primary human coronary artery smooth muscle cells; actives raise or lower the signal.

Read-out in test [15]: Collagen III, COL3A1 (gene 1281)
The test is described as follows: BSK_hDFCGF_CollagenIII: BioMAP Diversity Plus: hDFCGF Assay for Collagen III Biomarker Activity (AID 2283056). The conditions noted are these: primary human foreskin fibroblasts; actives raise or lower the signal. The method in brief: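 Human foreskin primary fibroblasts were exposed to test chemicals for 24 h, after which collagen III was quantified by ELISA. Activity was fitted bidirectionally against DMSO as negative control and baseline.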

Read-out in test [16]: Epidermal growth factor receptor (EGFR), EGFR (gene 1956)
The test is described as follows: BSK_hDFCGF_EGFR: BioMAP Diversity Plus: hDFCGF Assay for Epidermal growth factor receptor (EGFR) Biomarker Activity (AID 2283057). The conditions noted are these: primary human foreskin fibroblasts; actives raise or lower the signal. The method in brief:
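Measured by ELISA: EGFR levels on primary human foreskin fibroblasts 24 h after chemical treatment, analysed relative to DMSO with bidirectional fitting.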

Read-out in test [17]: Interleukin-8 (IL8), CXCL8 (gene 3576)
Kind of test: BSK_hDFCGF_IL8: BioMAP Diversity Plus: hDFCGF Assay for Interleukin-8 (IL8) Biomarker Activity (AID 2283058). The conditions noted are these: primary human foreskin fibroblasts; actives raise or lower the signal. The method in brief: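 hDFCGF human dermal fibroblasts; 24 h chemical exposure; IL-8 by ELISA; bidirectional curve fit vs DMSO baseline; gain or loss of signal scored.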

Test [18] in a line: BSK_hDFCGF_Proliferation: Cell Proliferation Assessment in the BioMAP Diversity Plus: hDFCGF Assay (AID 2283059).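 Note: curves fitted for both rise and fall of signal versus DMSO baseline.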 To be noted: primary human foreskin fibroblasts. In a few lines: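 This proliferation readout used SRB total-protein staining of human foreskin fibroblasts […], normalized to DMSO with bidirectional curve fitting.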
Test [19] in a line: BSK_hDFCGF_SRB: Viability Assessment in the BioMAP Diversity Plus: hDFCGF Assay (AID 2283061).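 Note: cells exposed to compound for 24 h before the read.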 The conditions noted are these: primary human foreskin fibroblasts. In a few lines:
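Human foreskin primary fibroblasts were treated with compound and assessed 24 h after dosing. Total protein was measured by sulforhodamine B staining (0.1% SRB after 10% TCA fixation, 560 nm read) as a cytotoxicity marker, with bidirectional fitting against DMSO baseline.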

Consider `CSCCC=O`, for which the result in test [1], in test [2], in [3], in test [4], in test [5] and in test [6] was inactive. Moreover, the result in test [7], in [8], in [9], in test [10], in test [11] and in test [12] was inactive. Also, the result in test [13], in [14], in test [15], in test [16], in test [17] and in test [18] was inactive. In addition, the outcome in test [19] was inactive.

For orientation: AC50 means the concentration giving half of the maximal activity seen. Regarding `CC(C=O)Cc1ccc(C(C)(C)C)cc1` (centres undefined), the outcome in test [1], in [4], in test [8], in test [10], in test [12] and in test [15] was inactive. The result in [17] was inactive. Moreover, the concentration at half-maximal activity (AC50) is 28.8 µM (active) in test [2]; 27.5 µM (active) in test [3]; 30.6 µM (active) in [5]; 32.3 µM (active) in test [6]; 30.7 µM (active) in test [7]; 31.3 µM (active) in [9]. Besides, the AC50 in test [11] was 20 µM (active); in [13] it was 33.7 µM (active); in test [14], 27.3 µM (active); in test [16], 32.1 µM (active); in test [18], 29.1 µM (active); in test [19] it was 35.5 µM (active).

`CC(=O)Nc1ccc(C(=O)CCl)cc1`: the concentration at half-maximal activity (AC50) in test [1] is 12.6 µM (active); in [2] it was 3.78 µM (active); in [3] it was 8.22 µM (active); in [4], 11.6 µM (active); in test [5], 8.38 µM (active); in test [6] it was 5.44 µM (active). Further, the AC50 in test [7] is 8.96 µM (active); in [9], 12.8 µM (active); in [11], 3.97 µM (active); in test [12] it was 9.56 µM (active); in [13], 5.2 µM (active); in test [14], 4.84 µM (active). In addition, the concentration at half-maximal activity (AC50) in [15] was 7.2 µM (active); in [17], 9.4 µM (active); in test [18] it was 3.18 µM (active); in test [19], 11.2 µM (active). Further, the outcome in test [8], in [10] and in [16] was inactive.

As to `C=C(C)[C@H]1CC=C(C)C(=O)C1`, the outcome in test [1], in [2], in test [3], in [4], in test [5] and in [6] was inactive. Besides, the outcome in test [7], in test [8], in test [9], in test [10], in [11] and in test [12] was inactive. Besides, the outcome in test [13], in test [14], in [15], in [16], in test [17] and in [18] was inactive. For the same compound, the outcome in test [19] was inactive.

For `COc1ccc(OC)c(N=Nc2c(O)ccc3ccccc23)c1`, the result in test [1], in [2], in [5], in test [7], in test [8] and in [10] was inactive. The outcome in test [11], in [13], in test [16] and in test [17] was inactive. Further, the half-maximal activity concentration (AC50) in [3] was 0.0186 µM (active); in [4] it was 0.119 µM (active); in [6], 33.6 µM (active); in test [9], 20 µM (active); in test [12], 3.71 µM (active); in test [14] it was 20 µM (active). The AC50 is 1.92 µM (active) in test [15], 10.2 µM (active) in test [18] and 8.26 µM (active) in test [19].

On to `Cc1cc(CCC(=O)OCCOCCOCCOC(=O)CCc2cc(C)c(O)c(C(C)(C)C)c2)cc(C(C)(C)C)c1O`, for which the result in test [1], in [2], in test [3], in test [4], in test [5] and in test [6] was inactive. In addition, the result in test [7], in test [8], in test [9], in test [10], in test [11] and in test [12] was inactive. For the same compound, the outcome in test [13], in [14], in [16], in test [17] and in test [19] was inactive. In addition, the AC50 was 23.1 µM (active) in test [15] and 22.8 µM (active) in [18].

With `O=CN1CCOCC1`, the outcome in test [1], in test [2], in test [3], in test [4], in [5] and in test [6] was inactive. Moreover, the outcome in test [7], in test [8], in test [9], in test [10], in test [11] and in test [12] was inactive. The outcome in test [13], in [14], in [15], in [16], in test [17] and in test [18] was inactive. The result in test [19] was inactive.

As to `CN(c1nccc(=O)[nH]1)C1CCN(c2nc3ccccc3n2Cc2ccc(F)cc2)CC1`, the result in test [1], in test [2], in [3], in [4], in test [5] and in test [6] was inactive. The result in test [7], in [8], in test [9], in test [10], in test [11] and in test [12] was inactive. Also, the outcome in test [13], in test [14], in test [15], in test [16], in test [17] and in test [18] was inactive. Further, in test [19], the outcome was inactive.

In the case of `CCCCCCCCCCCCCCCC(=O)OC/C=C(C)/C=C/C=C(C)/C=C/C1=C(C)CCCC1(C)C`, the result in test [1], in test [2], in test [3], in [4], in [5] and in test [6] was inactive. The outcome in test [7], in test [8], in test [9], in test [10], in [11] and in [12] was inactive. In addition, the outcome in [13], in test [16], in [17] and in test [19] was inactive. The concentration at half-maximal activity (AC50) was 0.0326 µM (active) in test [14], 3.97 µM (active) in [15] and 27.7 µM (active) in [18].

As for `CN(C)C(=O)Nc1ccc(Oc2ccc(Cl)cc2)cc1`, the result in test [1], in test [2], in test [3], in test [4], in [5] and in test [6] was inactive. Further, the result in test [7], in test [8], in [9], in test [10], in test [11] and in [12] was inactive. In addition, the result in test [13], in test [14], in test [15], in test [16], in [17] and in [18] was inactive. Besides, the result in test [19] was inactive.

In the case of `C1=CC2C3C=CC(C3)C2C1` (centres undefined), the result in test [1], in [2], in [3], in test [4], in [5] and in test [6] was inactive. Also, the result in test [7], in [8], in test [9], in test [10], in test [11] and in test [12] was inactive. The outcome in [13], in test [14], in test [15], in test [16], in test [17] and in test [18] was inactive. For the same compound, the outcome in test [19] was inactive.
